Inconclusive results are not listed. Some compounds were tested as several samples or in several runs, with calls that do not always agree. Activity calls are given as the source filed them. Calls follow the shape of the full dose curve.
Assay: Primary qHTS to identify inhibitors of SARS-CoV-2 cell entry (AID 1645846); also: nearly all actives have a fitted effect of over 45% in size
Conditions: SARS-CoV-2 pseudovirus cell entry assay, luminescence; activity change, negative = inhibition: at 57.1 µM (top of the series) unless noted; series mostly up to 57.1 µM
In short: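 Data are normalized to wells receiving SARS-CoV-2-S pseudoparticles and those given bald particles. Entry signal was luciferase luminescence in stable hACE2 Expi293F cells, 48 hr post-infection, after 1 hr compound pretreatment.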
Potency is read from the fitted curve at half-maximal effect.

| SMILES | activity change, negative = inhibition [%] | Potency |
| --- | --- | --- |
| O=c1[nH]c(=O)n([C@H]2C[C@H](O)[C@@H](CO)O2)cc1C(F)(F)F | -93.8 | – |
| CN(C)CCOC(c1ccccc1)c1ccc(Br)cc1 (configuration not stated) | -67.2 | – |
| COC(=O)[C@H]1[C@H]2C[C@@H]3c4[nH]c5cc(OC)ccc5c4CCN3C[C@H]2C[C@@H](OC(=O)/C=C/c2ccc(O)c(OC)c2)[C@@H]1OC | – | 12.6 µM (active) |
| CN(C)CCCN1c2ccccc2Sc2ccccc21 | – | 14.1 µM (active) |
| CCN(CC)CCOc1ccc(/C(=C(\Cl)c2ccccc2)c2ccccc2)cc1 | 4.38 | – |
| O[C@@H](COc1cccc2ncccc12)CN1CCN(C2c3ccccc3[C@@H]3[C@H](c4ccccc42)C3(F)F)CC1 (some centres not stated) | – | 28.2 µM (active) |
| CN(C(=O)c1c(O)c2ccccc2n(C)c1=O)c1ccccc1 | -55.9 | – |
| CN1CCC(=C2c3ccccc3CCc3sccc32)CC1 | – | 14.1 µM (active) |
| CCOC(=O)C1=C(C)NC(C)=C(C(=O)OCC)C1c1ccccc1/C=C/C(=O)OC(C)(C)C | – | 25.1 µM (active) |
| CCCSS/C(CCO)=C(\C)N(C=O)Cc1cnc(C)nc1N | -57.5 | – |
| CCCCCCOC(=O)NC(=N)c1ccc(NCc2nc3cc(C(=O)N(CCC(=O)OCC)c4ccccn4)ccc3n2C)cc1 | -62 | 22.4 µM (active) |
| Oc1c(Cl)cc(Cl)cc1Sc1cc(Cl)cc(Cl)c1O | – | 20 µM (active) |
| CCCCC(CC)COC(=O)C(C#N)=C(c1ccccc1)c1ccccc1 (configuration not stated) | -96.1 | – |

Assay: VSVG counterscreen qHTS to identify inhibitors of SARS-CoV-2 cell entry (AID 1645847); also: nearly all actives have a fitted effect of over 65% in size; as to activity change, negative = inhibition: % is scaled to controls: 0 for no effect and ±100 for the full control effect
Conditions: VSV-G pseudotyped particle entry, luciferase; series mostly up to 57.2 µM; activity change, negative = inhibition: at the top concentration
In short: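 Counterscreen using VSV-G (not spike) pseudotyped MLV particles on ACE2-expressing Expi293F cells after 1 h compound preincubation; infection ran 48 h at 37 °C. Data normalized to VSV-G PP and bald-PP wells.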

| SMILES | Potency | activity change, negative = inhibition |
| --- | --- | --- |
| COCCOC(=O)C1=C(C)NC(C)=C(C(=O)OC/C=C/c2ccccc2)C1c1cccc([N+](=O)[O-])c1 (configuration not stated) | 21.5 µM (active) | – |
| O=c1[nH]c(=O)n([C@H]2C[C@H](O)[C@@H](CO)O2)cc1C(F)(F)F | 0.242 µM (active) | – |
| O=C1NC2CCCCN2C12CCN(CCCN1c3ccccc3CCc3ccc(Cl)cc31)CC2 (configuration not stated) | 21.5 µM (active) | – |
| CC(=O)c1ccc2c(c1)N(CCCN1CCC(CCO)CC1)c1ccccc1S2 | 7.08 µM (active) | – |
| CN(C)CCOC(c1ccccc1)c1ccc(Br)cc1 (configuration not stated) | 2.71 µM (active) | – |
| COC(=O)[C@H]1[C@H]2C[C@@H]3c4[nH]c5cc(OC)ccc5c4CCN3C[C@H]2C[C@@H](OC(=O)/C=C/c2ccc(O)c(OC)c2)[C@@H]1OC | 19.2 µM (active) | – |
| Clc1ccccc1C(c1ccccc1)(c1ccccc1)n1ccnc1 | 19.2 µM (active) | – |
| CCN(CC)CCOc1ccc(/C(=C(\Cl)c2ccccc2)c2ccccc2)cc1 | 8.57 µM (active) | – |
| O=C(CCCN1CCN(c2ccc(F)cc2)CC1)NC1c2ccccc2CSc2ccccc21 (configuration not stated) | 1.71 µM (active) | – |
| O[C@@H](COc1cccc2ncccc12)CN1CCN(C2c3ccccc3[C@@H]3[C@H](c4ccccc42)C3(F)F)CC1 (some centres not stated) | 0.171 µM (active) | – |
| O=C(Nc1ccccc1)OCC(CN1CCCCC1)OC(=O)Nc1ccccc1 (configuration not stated) | – | 0.829% (inactive) |
| CN(C(=O)c1c(O)c2ccccc2n(C)c1=O)c1ccccc1 | – | -8.7% (inactive) |
| CN1CCC(=C2c3ccccc3CCc3sccc32)CC1 | 12.1 µM (active) | – |
| CC1=CC(=O)c2ccccc2C1=O | 6.81 µM (active) | – |
| CCOC(=O)C1=C(C)NC(C)=C(C(=O)OCC)C1c1ccccc1/C=C/C(=O)OC(C)(C)C | 1.21 µM (active) | – |
| CCCSS/C(CCO)=C(\C)N(C=O)Cc1cnc(C)nc1N | – | -5.29% (inactive) |
| CCCCCCOC(=O)NC(=N)c1ccc(NCc2nc3cc(C(=O)N(CCC(=O)OCC)c4ccccn4)ccc3n2C)cc1 | 4.82 µM (active) | – |
| Oc1c(Cl)cc(Cl)cc1Sc1cc(Cl)cc(Cl)c1O | 4.82 µM (active) | – |
| CCCOc1ccc2nc(NC(=O)OC)[nH]c2c1 | 0.607 µM (active) | – |
| CCCCC(CC)COC(=O)C(C#N)=C(c1ccccc1)c1ccccc1 (configuration not stated) | 21.5 µM (active) | – |
| Oc1ccc(Cl)cc1Cc1cc(Cl)ccc1O | 3.83 µM (active) | – |
| CCCCCC(=O)O[C@]1(C(C)=O)CC[C@H]2[C@@H]3CCC4=CC(=O)CC[C@]4(C)[C@H]3CC[C@@]21C | 24.1 µM (active) | – |
| COC(=O)C1=C(C)NC(C)=C(C(=O)OC(C)(C)CN(C)CCC(c2ccccc2)c2ccccc2)C1c1cccc([N+](=O)[O-])c1 (configuration not stated) | 21.5 µM (active) | – |
